# Only some compounds are listed: those with a hit (about 1.3% of all), similar ones and a draw of the others.
# COUP-TFII inh: blocks human COUP-TFII nuclear receptor; P24468; HEK293T NGFI-A luciferase reporter, luminescence; inhibition, % at 8.6 µM; 370,000 compounds, 0.7% hits; AID 686940;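 active means inhibition above a per-plate cutoff, mean inhibition of test wells between control levels plus 3 SD, cut at about 38% in these data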;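 further: cells cotransfected with COUP-TFII expression vector driving the NGFI-A reporter; 0% = median of COUP-TF2 test wells and 100% = reporter-only cells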
# Target sequence (P24468 whole entry, looked up): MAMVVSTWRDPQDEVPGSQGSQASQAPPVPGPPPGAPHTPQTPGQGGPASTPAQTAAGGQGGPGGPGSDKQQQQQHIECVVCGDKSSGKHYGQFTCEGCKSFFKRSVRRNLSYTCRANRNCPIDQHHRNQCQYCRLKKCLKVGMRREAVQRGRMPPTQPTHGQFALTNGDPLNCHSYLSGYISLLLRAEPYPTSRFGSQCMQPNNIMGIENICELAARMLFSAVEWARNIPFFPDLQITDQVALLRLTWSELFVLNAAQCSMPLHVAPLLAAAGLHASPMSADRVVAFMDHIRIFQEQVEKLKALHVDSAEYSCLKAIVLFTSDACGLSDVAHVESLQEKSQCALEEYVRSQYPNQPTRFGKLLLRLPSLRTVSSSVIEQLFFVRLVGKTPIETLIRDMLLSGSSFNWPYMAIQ
# Gli-Sufu block: Gli-Sufu pathway antagonism; Sufu-KO-LIGHT fibroblasts, Gli luciferase reporter luminescence; inhibition, % at 5 µM; 340,000 compounds, 0.74% hits; AID 588413;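 active means inhibition above about 55%, limit read from the data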;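 further: 0% = DMSO-treated cells and 100% = wells with medium but no cells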
# NCOA1 inh: inhibitors of human steroid receptor coactivator 1 (SRC1). Q15788. AID 588354. HEK293 GAL4-SRC1 luciferase reporter, luminescence. inhibition, % at 3.6 µM. 360,000 compounds, 0.12% hits;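 active means inhibition above the campaign mean plus 3 SD, with each screening campaign given its own cutoff, cut at about 60% in these data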;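 further: 0% = DMSO treated cells and 100% = gossypol at 36 µM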
# SRC3 inh: human NCOA3 inhibition; Q9Y6Q9; HEK293 GAL4-SRC3 luciferase reporter, luminescence; inhibition, % at 3.6 µM; 360,000 compounds, 0.17% hits; AID 588352;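 active means inhibition above a per-campaign cutoff, the mean of all compounds plus 3 SD, cut at about 60% in these data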;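 further: 0% = DMSO-treated cells and 100% = gossypol-treated cells at 36 µM; higher means less SRC3-driven luciferase light from the GAL4 reporter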
# NR5A2 inv ag: NR5A2 inverse agonism in reporter assay | O00482 | HEK293T StAR-luciferase reporter, LRH-1 transfected, 24 h | inhibition, % at 3.6 µM | 360,000 compounds, 0.13% hits | AID 602396;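 active means inhibition above the mean inhibition of all tested compounds plus 3 SD, cut at about 73% in these data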;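 further: 0% = DMSO wells and 100% = reporter-only cells lacking LRH-1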
# SRC2 inh: inhibits human steroid receptor coactivator 2; AID 651957; HEK293 GAL4-SRC2 luciferase reporter, luminescence; Q15596; 370,000 compounds, 0.17% hits; inhibition, % at 9 µM;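 active means inhibition above the mean inhibition of all tested compounds plus 3 SD, set per campaign, cut at about 52% in these data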;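 further: 0% = DMSO treated cells and 100% = cells given Gossypol at 36 µM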
# Gli antag conf: Gli-SUFU antagonism confirmation, single concentration | AID 602428 | 2,500 compounds, 40% hits | Sufu-KO-LIGHT cells, Gli luciferase reporter, luminescence | inhibition, % at 5 µM | shares compounds with Gli-Sufu block;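 active means mean inhibition at 5 µM reaching about 45%, limit read from the data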;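 further: plate controls were DMSO-treated cells for no effect and wells lacking cells for full effect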
# Gli cytotox: counter-screen for Gli-SUFU antagonists: cytotoxicity; cytotoxicity, % at 5 µM; 2,500 compounds, 32% hits; Sufu-KO-LIGHT cells cytotoxicity, ATP luminescence; AID 651994; shares compounds with Gli-Sufu block;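 active means mean cytotoxicity at 5 µM above about 25%, limit read from the data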;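 further: cells exposed to compound overnight for roughly 16 to 18 hours; plate controls were DMSO wells with cells for no effect and medium without cells for full effect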
# Wnt3a counter: counter-screen for Gli-SUFU antagonists: Wnt3a reporter inhibition; AID 651995; 2,500 compounds, 20% hits; shares compounds with Gli-Sufu block; inhibition, % at 6.25 µM; Wnt-LIGHT cells, Wnt3a-driven luciferase reporter, luminescence;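 active means mean inhibition above about 25%, limit read from the data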
# * hit, by the source's call; . = not tested or not shown.
SMILES,COUP-TFII inh,Gli-Sufu block,NCOA1 inh,SRC3 inh,NR5A2 inv ag,SRC2 inh,Gli antag conf,Gli cytotox,Wnt3a counter
Cc1cc(N2CCN(S(=O)(=O)c3ccc(Br)cc3)CC2)n2ncnc2n1,-5,6,8,16,-7,-26,.,.,.
N#C/C(=C(/O)c1ccc([N+](=O)[O-])s1)c1nc2ccccc2[nH]1,-17,53,2,-2,3,-10,59*,21,33*
CCOc1ccc(NC(=O)Cn2cc(C(C)=O)c3ccccc32)cc1,4,15,8,-7,50,4,.,.,.
CCCCNS(=O)(=O)c1ccc(S(=O)(=O)NCc2ccncc2)cc1,33,57*,-26,34,26,27,59*,37*,23
O=C(CN1C(=O)c2ccccc2S1(=O)=O)c1ccccc1F,20,60*,-22,-43,-53,8,78*,20,89*
COCc1cc(=O)[nH]c(Nc2nc3ccc(C)cc3o2)n1,-8,50,-62,-60,14,-126,63*,26*,-133
Cc1ccc(CN(C(=O)Cc2cccs2)C(C(=O)NC2CCCC2)c2ccncc2)cc1 (stereo unspecified),-9,2,-5,1,6,18,.,.,.
COc1cc(CNC(=O)c2ccccc2NC(=O)C2=C(C)OCCS2)cc(OC)c1OC,9,91*,7,1,0,9,17,0,-19
Cc1ccc(-c2nc(N)sc2CC(=O)OCC(=O)NCCC(C)C)cc1,14,58*,12,-1,-9,-22,12,16,31*
COc1ccc(NS(=O)(=O)c2ccc(N/N=C(\C)c3ccncc3)c([N+](=O)[O-])c2)cc1,14,66*,14,24,15,17,66*,25,35*
COc1ccc(CCN(Cc2cccs2)S(=O)(=O)c2ccccc2)cc1OC,8,.,.,.,.,-2,.,.,.
O=C1/C(=C\c2ccccc2)SC(=S)N1CCC(=O)N1CCCCC1CCO (stereo unspecified),21,4,-5,9,7,5,.,.,.
COc1ccc(CNC(=O)CN2CCC(NC(=O)c3ccc(OC)cc3)CC2)cc1,5,62*,-25,-15,-4,-28,26,11,-28
O=C(Nc1nnc(-c2ccco2)o1)c1ccc2ccccc2c1,6,97*,0,12,-12,15,8,2,-14
CCc1c(C)nc2cc(-c3ccc(OC)c(OC)c3)nn2c1N1CCC(C)CC1,-8,2,5,-10,-5,-32,.,.,.
COc1ccc(S(=O)(=O)Nc2ccccc2Cl)cc1NC(C)=O,-8,52,11,8,1,-10,12,-2,0
COc1ccccc1C(=O)N/C(=C\c1ccc(Br)cc1)C(=O)NCC(=O)O,-11,97*,-17,-1,-2,0,14,0,13
Cc1ccc(S(=O)(=O)N(CC(O)CN2CCCCC2)c2ccccc2)cc1 (stereo unspecified),0,58*,7,11,-10,-18,32,2,-22
COc1ccc2cc(C(=O)N3CCN(c4ccccc4OC)CC3)[nH]c2c1,14,57*,11,-8,-3,-1,31,3,-4
O=C(CN1CCN(Cc2ccc(Cl)cc2)C1=O)NCCCN1CCOCC1,3,8,35,31,14,-5,.,.,.
Cc1ccccc1NC(=O)C1CCCN1S(=O)(=O)c1cccnc1 (stereo unspecified),14,.,.,.,.,-29,.,.,.
COC(=O)c1ccc(Cn2ccc3ccc(-c4ccc5ccn(C(=O)c6ccccc6OC)c5c4)cc32)cc1,5,.,.,.,.,-8,.,.,.
Cc1noc(C)c1NC(=O)Nc1ccc2c(c1)C(=O)N(C)[C@H]1CC[C@H](CC(=O)NCc3ccc(Cl)cc3)O[C@@H]1CO2,-14,.,.,.,.,-1,.,.,.
CC(=O)c1ccc(NS(=O)(=O)c2ccc(C)cc2)cc1,7,55,7,21,-1,-17,30,14,11
Clc1cccc(CN2C3=NCCCN3c3ccccc32)c1,17,56*,14,9,8,-4,19,24,-38
SMILES,COUP-TFII inh,Gli-Sufu block,NCOA1 inh,SRC3 inh,NR5A2 inv ag,SRC2 inh,Gli antag conf,Gli cytotox,Wnt3a counter
O=C(NC1CCN(Cc2ccccc2)CC1)C1CCN(S(=O)(=O)c2cccc3nsnc23)CC1,2,59*,-2,5,7,3,19,29*,-5
CC1(C(=O)N2CCC(Oc3cccnc3)CC2)CC1,18,.,.,.,.,-5,.,.,.
CCCCCCCCCCCCCCCC[n+]1ccc(C(N)=O)cc1,16,17,-3,18,13,14,.,.,.
Cc1cc(=O)oc(C)c1C(=O)NCCN1CCOCC1,1,72*,17,6,-2,23,28,-6,25*
CN(c1ccccc1)S(=O)(=O)c1ccc(Cl)nc1,15,3,8,18,5,-55,.,.,.
COC(=O)[C@]12C[C@H](CC(=O)NCC34CC5CC(CC(C5)C3)C4)C(=O)N(CCC3=CCCCC3)C1=C[C@H](C(C)C)O[C@@H]2C1CC1,12,.,.,.,.,9,.,.,.
CCN1c2ccccc2N(C)C1(C)c1ccccc1 (stereo unspecified),.,38,21,19,14,.,.,.,.
CCOC(=O)C(C(=O)OCC)C(C)(C)/C(C)=N\Nc1ccc([N+](=O)[O-])cc1[N+](=O)[O-],8,55,-17,8,2,-3,34,29*,69*
COc1ccccc1N1CCN(C(=O)C2CCCN(S(=O)(=O)c3ccc(C)cc3)C2)CC1 (stereo unspecified),19,21,-3,13,-7,15,.,.,.
O=C(/C(=C\c1ccccc1)c1nc2ccccc2[nH]1)c1ccc(Cl)cc1,-29,-36,-41,26,-71,-6,.,.,.
Cc1ccccc1/C=N/Nc1ccnc2cc(Cl)ccc12,12,2,-10,0,-26,-27,.,.,.
O=C(Nc1nc(-c2ccc3c(c2)OCCO3)cs1)c1ccc(S(=O)(=O)N2CCCCC2)cc1,-4,-3,22,36,6,18,.,.,.
CC#CC[N+](C)(C)CCCCCCCCCC,34,68*,20,38,30,5,79*,43*,35*
CC1CC(=O)N(c2ccc(C(C)C)cc2)C(=O)C1,1,54,17,13,6,11,21,16,-17
